Test [1] concerns the target Cellular tumor antigen p53 (Homo sapiens) (UniProt P04637). Nature of the test: TOX21_p53_BLA_p2_ratio: Tox21 HCT-116 p53 Agonism Beta-lactamase Assay, Ratio, Phase 2 (AID 2283592). The method, boiled down:
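Gain-of-signal p53 agonism was scored from the beta-lactamase FRET ratio (460/530 nm, 405 nm excitation) in HCT116 cells treated 16 h at 37C, 5% CO2, with DMSO serving as negative control and baseline.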

The target is the same in test [2]. Nature of the test: TOX21_p53_BLA_p3_ratio: Tox21 HCT-116 p53 Agonism Beta-lactamase Assay, Ratio, Phase 3 (AID 2283596). The method, boiled down:
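HCT116 p53-bla cells (4000/well) given compound in DMSO (217-fold dilution) after 5 h, incubated 16 h at 37C. CCF4-AM substrate 2 h at room temperature; 460/530 nm emission ratio, gain fitted against DMSO.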

The target is the same in test [3]. Nature of the test: TOX21_p53_BLA_p5_ratio: Tox21 HCT-116 p53 Agonism Beta-lactamase Assay, Ratio, Phase 5 (AID 2283599). An outline of the steps:
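Beta-lactamase reporter ratio (blue 460 nm over green 530 nm, 405 nm excitation) after 2 h CCF4-AM loading, in HCT-116 cells exposed 16 h at 37 C to compounds pinned at 217-fold dilution. Increases relative to DMSO baseline scored.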

The target is the same in test [4]. Put plainly: TOX21_p53_BLA_p4_ratio: Tox21 HCT-116 p53 Agonism Beta-lactamase Assay, Ratio, Phase 4 (AID 2283601). An outline of the steps:
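Signal is the blue/green (460nm/530nm) ratio of cleaved versus uncleaved CCF4-AM substrate, read after 2 h substrate loading. Cells were HCT116 carrying the p53-responsive beta-lactamase reporter, dosed 16 h at 37C, 5% CO2; CellTiter-Glo measured in parallel.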

The nature of test [5]: TOX21_p53_BLA_p5_viability: Viability Assessment in the Tox21 HCT-116 p53 Agonism Beta-lactamase Assay, Phase 5 (AID 2283600). The method, boiled down: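 After the 460/530 nm beta-lactamase measurement, the wells received an ATP-detection luciferase reagent; signal was read 30 min later at RT. Compound treatment lasted 16 h on cells pre-incubated 5 h post-seeding.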
Test [6] has as its system Brachyury (BRA) Protein Expression, Deisenroth Lab, TBXT (gene 6862). Put plainly: CCTE_Deisenroth_DEVTOX-GLR_legacy_Bra: (Legacy) CCTE's DevTox GLR-Endo Assay Evaluation of Brachyury (BRA) Protein Expression, Deisenroth Lab (AID 2284329; active = hit-call score of the fitted dose curve at least 0.9, where 1 is the maximum; inactive = score below 0.9). The method, boiled down: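 Human pluripotent RUES2-GLR line was exposed twice during 48 h differentiation to a 10-point series, 1 nM - 200 uM. Fraction of Bra-positive cells was scored by imaging against pluripotent baseline and fitted after 0.2% DMSO subtraction.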

Test [7] can be described thus: CCTE_Deisenroth_DEVTOX-GLR_legacy_CellCount: (Legacy) Viability Assessment in CCTE's DevTox GLR-Endo Assay, Deisenroth Lab (AID 2284331; active = hit-call score of the fitted dose curve at least 0.9, where 1 is the maximum; inactive = score below 0.9). As to conditions: actives raise or lower the signal. The method, boiled down:
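Seed RUES2-GLR 24 h; differentiate 48 h, dosing at 0 and 24 h; fix, stain nuclei; image 5 fields/well; count nuclei. Conc. 1 nM - 200 uM, single technical replicate, n=4 experiments; bidirectional fit vs 0.2% DMSO.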

For test [8], the system named is SRY-box transcription factor 17 (SOX17) Protein Expression, Deisenroth Lab, SOX17 (gene 64321). Put plainly: CCTE_Deisenroth_DEVTOX-GLR_legacy_Sox17: (Legacy) CCTE's DevTox GLR-Endo Assay Evaluation of SRY-box transcription factor 17 (SOX17) Protein Expression, Deisenroth Lab (AID 2284341; active = hit-call score of the fitted dose curve at least 0.9, where 1 is the maximum; inactive = score below 0.9). To be noted: actives raise or lower the signal. The method, boiled down: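 Using the RUES2-GLR line, compounds are tested as 10-point series during 48-h defined-media differentiation. Sox17 reporter fluorescence per cell determines positivity; endpoint is percentage positive, analysed bidirectionally versus DMSO baseline.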

Test [9] has as its system SRY-box transcription factor 2 (SOX2) Protein Expression, Deisenroth Lab, SOX2 (gene 6657). Put plainly: CCTE_Deisenroth_DEVTOX-GLR_legacy_Sox2: (Legacy) CCTE's DevTox GLR-Endo Assay Evaluation of SRY-box transcription factor 2 (SOX2) Protein Expression, Deisenroth Lab (AID 2284346; active = hit-call score of the fitted dose curve at least 0.9, where 1 is the maximum; inactive = score below 0.9). An outline of the steps:
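hPSC RUES2-GLR, 384-well; 24 h seed → 48 h endoderm differentiation, 2 doses q24h, 1 nM–200 uM. Fix, nuclear dye, 5 fields/well. Sox2+ cells/cell count; cell positive if >5x BMAD over endoderm ctrl; gain direction vs DMSO.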

Test [10] has as its system SRY-box transcription factor 17 (SOX17) Protein Expression, Deisenroth Lab, SOX17 (gene 64321). Put plainly: CCTE_Deisenroth_DEVTOX-GLR_Endo_SOX17: CCTE's DevTox GLR-Endo Assay Evaluation of SRY-box transcription factor 17 (SOX17) Protein Expression, Deisenroth Lab (AID 2284413; active = hit-call score of the fitted dose curve at least 0.9, where 1 is the maximum; inactive = score below 0.9). The method, boiled down:
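Seed RUES2-GLR cells 24 h; start endoderm differentiation; dose at 0 and 24 h (1 nM - 200 uM, 10 points); fix at 48 h, stain nuclei, image 5 fields/well; compute SOX17+/total cells vs 0.2% DMSO.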

Test [11] has as its system Brachyury (BRA) Protein Expression, TBXT (gene 6862). Nature of the test: CCTE_Deisenroth_DEVTOX-GLR_Endo_BRA: CCTE's DevTox GLR-Endo Assay Evaluation of Brachyury (BRA) Protein Expression, Deisenroth Lab (AID 2284417; active = hit-call score of the fitted dose curve at least 0.9, where 1 is the maximum; inactive = score below 0.9). The method, boiled down:
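Percent BRA+ (mesoderm) RUES2-GLR cells after 48 h differentiation with two exposures, 1 nM - 200 uM; 0.2% DMSO control subtracted.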

Test [12] is described as follows: CCTE_Deisenroth_DEVTOX-GLR_Endo_CellCount: Viability Assessment in CCTE's DevTox GLR-Endo Assay, Deisenroth Lab (AID 2284420; active = hit-call score of the fitted dose curve at least 0.9, where 1 is the maximum; inactive = score below 0.9). An outline of the steps:
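Percent change in nuclear-stain cell counts versus 0.2% DMSO, from high-content imaging over 5 fields per well. Over a 48 h endoderm differentiation, RUES2-GLR cells received two doses 24 h apart across a 1 nM–200 uM series, with n=4.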

In test [13] the test system is SRY-box transcription factor 17 (SOX17) Protein Expression, Deisenroth Lab, SOX17 (gene 64321). Put plainly: CCTE_Deisenroth_DEVTOX-GLR_Pluri_SOX17: CCTE's DevTox GLR-Pluri Assay Evaluation of SRY-box transcription factor 17 (SOX17) Protein Expression, Deisenroth Lab (AID 2284427). An outline of the steps: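 The endpoint is SOX17+ cells as a fraction of cell count, corrected for the 0.2% DMSO control and obtained by high-content fluorescence imaging of fixed cells. Cells were RUES2-GLR under a 48-hour endoderm differentiation, dosed twice at 24-hour intervals over 1 nM–200 uM.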

Test [14] relates to SRY-box transcription factor 2 (SOX2) Protein Expression, Deisenroth Lab, SOX2 (gene 6657). Put plainly: CCTE_Deisenroth_DEVTOX-GLR_Pluri_SOX2: CCTE's DevTox GLR-Pluri Assay Evaluation of SRY-box transcription factor 2 (SOX2) Protein Expression, Deisenroth Lab (AID 2284428; active = hit-call score of the fitted dose curve at least 0.9, where 1 is the maximum; inactive = score below 0.9). The method, boiled down:
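Percent SOX2+ cells (SOX2+ count per total cells, fluorescent imaging) in RUES2-GLR human pluripotent line, expressed relative to 0.2% DMSO. Compounds dosed twice at 24 h intervals during 48 h, 1 nM - 200 uM, 10 concentrations.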

Test [15] has as its system Brachyury (BRA) Protein Expression, Deisenroth Lab, TBXT (gene 6862). Put plainly: CCTE_Deisenroth_DEVTOX-GLR_Pluri_BRA: CCTE's DevTox GLR-Pluri Assay Evaluation of Brachyury (BRA) Protein Expression, Deisenroth Lab (AID 2284429). An outline of the steps: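 An inducible fluorescent BRA reporter in RUES2-GLR cells tracks mesoderm differentiation. Compounds (10 concentrations, 1 nM - 200 uM) are dosed twice within a 48-h differentiation. The endpoint subtracts the 0.2% DMSO control from percent BRA+ cells.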

Test [16] can be described thus: CCTE_Deisenroth_DEVTOX-GLR_Pluri_CellCount: Viability Assessment in CCTE's DevTox GLR-Pluri Assay Evaluation of Total Cell Counts, Deisenroth Lab (AID 2284430; active = hit-call score of the fitted dose curve at least 0.9, where 1 is the maximum; inactive = score below 0.9). An outline of the steps:
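RUES2-GLR human pluripotent cells, seeded 24 h, then differentiated 48 h with two chemical exposures 24 h apart; 10-point series 1 nM - 200 uM. Fixed, nuclear-stained, imaged (5 fields/well); nuclei count as % change vs 0.2% DMSO.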

Results filed as inconclusive are left out. Active and inactive are the calls of the source. Rule for the calls, unless noted: active = hit-call score of the fitted dose curve at least 0.9, where 1 is the maximum; inconclusive = response in the unintended direction; inactive = score below 0.9.

Sequence of Cellular tumor antigen p53 (Homo sapiens) (P04637 whole entry, looked up): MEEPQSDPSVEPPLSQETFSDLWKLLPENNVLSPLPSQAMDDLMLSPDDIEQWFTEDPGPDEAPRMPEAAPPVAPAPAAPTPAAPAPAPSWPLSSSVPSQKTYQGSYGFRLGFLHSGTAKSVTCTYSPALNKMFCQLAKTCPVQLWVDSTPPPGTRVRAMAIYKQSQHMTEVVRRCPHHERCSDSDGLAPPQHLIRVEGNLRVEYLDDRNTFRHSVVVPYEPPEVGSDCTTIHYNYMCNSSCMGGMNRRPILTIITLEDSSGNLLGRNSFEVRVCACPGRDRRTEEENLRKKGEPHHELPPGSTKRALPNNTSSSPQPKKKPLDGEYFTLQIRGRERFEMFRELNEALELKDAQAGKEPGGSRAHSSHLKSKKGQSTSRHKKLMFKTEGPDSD

What is called AC50 is the concentration at which the activity in the assay is half-maximal. Regarding `CC[C@]12CCCN3CCc4c(n(c5ccccc45)C(=O)C1)[C@@H]32`, the AC50 in [1] is 3.57 µM (active); in test [2], 4.33 µM (active); in test [3] it was 5.58 µM (active); in test [4], 3.51 µM (active).

As for `CC1OCCC1=O` (configuration not stated), the outcome in test [1], in test [2], in test [5] and in [4] was inactive.

As to `Cc1ncc(COP(=O)(O)O)c(CN)c1O`, the result in test [1], in test [2], in [3] and in test [4] was inactive.

As to `Nc1nc2c(ncn2COCCO)c(=O)[nH]1`, the result in test [1], in [2], in test [3], in test [4], in test [6] and in test [7] was inactive. The outcome in test [8], in test [9], in test [10], in test [11], in test [12] and in test [13] was inactive. Also, the outcome in test [14], in [15] and in [16] was inactive.

These data come from PubChem BioAssay (EPA / NIEHS).
